# In the library only some 4.6% were active in any assay of this set; here they are far more common.
# HSF1 activator = increases HSF-1 driven luciferase reporter signal; NIH3T3-HGL HSF-1 luciferase reporter, MG132, 8 h; 100% = twice DMSO control signal; 1.7% of 300,000 active; activation, % at 9 µM;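 active = mean replicate activation of at least 50% with a set share of replicates each reaching 50%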;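 also: 0% = median of the neutral control wells and 100% = twice that signal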
# AHR activator = activates the human aryl hydrocarbon receptor; AHR-responsive luciferase reporter cells, luminescence; activation, % at 5 µM; 2.5% of 320,000 active; in the data active = activation above about 47%;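 also: 0% = vehicle wells and 100% = reference agonist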
# Target sequence (P35869 whole entry, looked up): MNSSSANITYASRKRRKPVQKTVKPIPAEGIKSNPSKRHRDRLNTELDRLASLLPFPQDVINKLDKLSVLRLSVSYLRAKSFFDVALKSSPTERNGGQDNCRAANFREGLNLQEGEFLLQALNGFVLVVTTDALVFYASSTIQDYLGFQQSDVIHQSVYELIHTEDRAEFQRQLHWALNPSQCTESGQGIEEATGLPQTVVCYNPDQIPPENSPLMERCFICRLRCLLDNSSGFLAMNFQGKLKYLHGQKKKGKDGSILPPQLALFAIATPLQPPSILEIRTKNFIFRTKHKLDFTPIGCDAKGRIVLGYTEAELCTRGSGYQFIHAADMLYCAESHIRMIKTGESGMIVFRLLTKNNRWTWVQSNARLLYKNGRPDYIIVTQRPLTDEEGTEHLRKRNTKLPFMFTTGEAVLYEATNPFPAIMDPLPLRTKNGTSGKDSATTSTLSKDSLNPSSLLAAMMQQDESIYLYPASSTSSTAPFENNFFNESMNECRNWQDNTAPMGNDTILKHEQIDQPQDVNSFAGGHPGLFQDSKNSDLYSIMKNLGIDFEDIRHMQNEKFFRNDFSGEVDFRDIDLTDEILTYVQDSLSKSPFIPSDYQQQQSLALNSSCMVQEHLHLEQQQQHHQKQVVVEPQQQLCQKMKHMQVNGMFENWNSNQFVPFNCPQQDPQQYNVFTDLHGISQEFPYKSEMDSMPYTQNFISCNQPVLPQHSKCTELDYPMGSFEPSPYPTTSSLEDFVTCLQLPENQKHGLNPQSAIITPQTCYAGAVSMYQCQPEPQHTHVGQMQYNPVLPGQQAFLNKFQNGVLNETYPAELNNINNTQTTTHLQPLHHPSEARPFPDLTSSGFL
# GAA850 FXN act = frataxin GAA850 promoter activation; 0.56% of 360,000 active; HEK293 lucGAA850 FXN promoter luciferase reporter, 24 h; percent of 10 µM SAHA response; activation, % at 6 µM;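 active = activation above the average of all compounds screened plus 3 SD, cutoff fixed separately per campaign, cut at about 7.5% in these data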;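 also: 0% = DMSO wells and 100% = 10 µM SAHA wells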
# HSF1 inhib = HSF1 inhibition. activity change, negative = inhibition, % at 7.5 µM (by protocol). NIH3T3-HGL HSE-luciferase, MG132-induced, luminescence 8 h; active compounds read low. 0.77% of 300,000 active;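 active = more than half of replicate wells show activity change below -50%, luminescence cut by over half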;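 also: luciferase reports HSF-1 transcriptional activity via heat shock element; 0% = median of DMSO wells and -100% = zero luminescence signal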
# GAA30 counter = GAA30 FXN promoter activation counter-screen; shares compounds with GAA850 FXN act; HEK293 lucGAA30 FXN promoter luciferase, 24 h; DMSO = 0%, 5 µM ipriflavone = 100%; activation, % at 6 µM; 66% of 1,900 active; AID 588350;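 active = mean activation above the mean of solvent-only control wells plus 3 SD, cut at about 22% in these data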;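 also: counterscreen of GAA850 promoter hits where activity marks nonselective or luminescence artifacts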
# FXN GAA850 conf = GAA850 FXN promoter activation confirmation; shares compounds with GAA850 FXN act; activation, % at 6 µM; AID 588351; 86% of 1,900 active; HEK293 lucGAA850 FXN promoter luciferase reporter, 24 h; 100% = activation by SAHA;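 active = mean activation above a set limit taken from the primary screen, cut at about 8% in these data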;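 also: 0% = DMSO wells and 100% = 10 µM SAHA wells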
# Numbers without * were called inactive; . = no result shown.
SMILES,HSF1 activator,AHR activator,GAA850 FXN act,HSF1 inhib,GAA30 counter,FXN GAA850 conf
Cc1ccc(S(=O)(=O)NN=Cc2c(O)ccc3ccccc23)cc1,.,.,3,.,.,.
Cc1ccc(Nc2nc(N)nc(CSc3nc4ccccc4s3)n2)cc1,18,18,11*,13,40*,22*
Cc1ccc(C(=O)NCc2ccc3c(c2)OCO3)cc1C,7,13,8.7*,7,57*,22*
Cc1ccc(NCc2nnc(SCC(=O)Nc3cc(C)on3)n2C)cc1,-11,5,0,-4,.,.
C(=N\Nc1nc2ccccc2[nH]1)/c1c[nH]c2ccccc12,309*,108*,9.8*,244,129*,44*
COc1ccc(-c2csc(Nc3ccccc3)[n+]2Cc2ccccc2)cc1,1,15,0,-3,.,.
Cc1ccc(NC(=S)N/N=C/c2c(C)[nH]c3ccccc23)cc1,45,75*,7.9*,17,31*,21*
CC(C)c1ccc(/C=N/NC(=O)c2nnn(-c3nonc3N)c2CSC2=NCCS2)cc1,17,-1,-1,1,.,.
CC1CCCN(C(=S)Nc2ccc(F)cc2)C1 (stereo unspecified),38,0,1,21,.,.
C=C(C)c1cccc(C(C)(C)NC(=O)N2CCN(c3ccccc3OC)CC2)c1,-13,0,2,0,.,.
CCOc1ccc(S(=O)(=O)Nc2ccccc2C(=O)Nc2ccccc2N2CCOCC2)cc1,6,1,8.3*,3,19,11*
Cn1c(-c2ccc([N+](=O)[O-])cc2)nc2ccccc21,18,-3,2,16,.,.
CCC(C)Sc1ccc(-c2nc3ccc(C)cn3c2NCc2ccccc2)cc1 (stereo unspecified),.,3,0,.,.,.
CCOC(=O)N1CCN(C(=O)c2cc3cc(Cl)ccc3[nH]2)CC1,0,.,1,4,.,.
CC1CCN(C(=O)C2CCCN(S(=O)(=O)c3cccc4nsnc34)C2)CC1 (stereo unspecified),13,5,-1,-2,.,.
CCCCCn1cnc2sc(CC)cc2c1=O,47,1,3,34,.,.
COc1cc2c(cc1OC)-c1cc(N3CCCCCC3)nc(=O)n1CC2,19,3,13*,10,31*,16*
CC[C@@]12C(=O)N(c3cccc(C)c3)C(=O)N1[C@H](c1ccc(OC)cc1)[C@@H]1C(=O)N(C(C)(C)C)C(=O)[C@@H]12,0,-3,12*,3,29*,20*
CCN(CC(O)c1cccc(O)c1)C(=O)C12CC3CC(CC(C3)C1)C2 (stereo unspecified),-5,0,19*,0,33*,23*
Cc1ccc(COc2ccccc2C(=S)N2CCCC2)cc1,9,5,8.1*,17,51*,23*
Cc1ccc(NC(=O)C2Cc3ccccc3C(=O)O2)cc1 (stereo unspecified),.,16,8.3*,.,86*,33*
CCN(CC)C(=O)c1sc2nc(-c3ccc(OC)cc3)cn2c1C,25,1,9.8*,6,125*,41*
CCCCOC(=O)Nc1nnc(CC)s1,15,4,7.7*,-8,51*,27*
